Here are results for 83 compounds from PMC4336329 (PLoS ONE, 2015).

In all, about 310,000 compounds went through this assay and about 14,000 (4.5%) showed an effect of 50% or more. Effects have a minus sign here. Shown is part of a subset that was picked to be rich in strong results.
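Further: peak tail current of the secondary pulse compared with the same well before compound.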

The target in this test is human ether-à-go-go-related gene (hERG) potassium channel (human, UniProt Q12809). In words: primary screen, population patch clamp on CHO cells stably expressing hERG; higher = less effect of the substance.
Chain of human ether-à-go-go-related gene (hERG) potassium channel (Q12809 whole entry, looked up): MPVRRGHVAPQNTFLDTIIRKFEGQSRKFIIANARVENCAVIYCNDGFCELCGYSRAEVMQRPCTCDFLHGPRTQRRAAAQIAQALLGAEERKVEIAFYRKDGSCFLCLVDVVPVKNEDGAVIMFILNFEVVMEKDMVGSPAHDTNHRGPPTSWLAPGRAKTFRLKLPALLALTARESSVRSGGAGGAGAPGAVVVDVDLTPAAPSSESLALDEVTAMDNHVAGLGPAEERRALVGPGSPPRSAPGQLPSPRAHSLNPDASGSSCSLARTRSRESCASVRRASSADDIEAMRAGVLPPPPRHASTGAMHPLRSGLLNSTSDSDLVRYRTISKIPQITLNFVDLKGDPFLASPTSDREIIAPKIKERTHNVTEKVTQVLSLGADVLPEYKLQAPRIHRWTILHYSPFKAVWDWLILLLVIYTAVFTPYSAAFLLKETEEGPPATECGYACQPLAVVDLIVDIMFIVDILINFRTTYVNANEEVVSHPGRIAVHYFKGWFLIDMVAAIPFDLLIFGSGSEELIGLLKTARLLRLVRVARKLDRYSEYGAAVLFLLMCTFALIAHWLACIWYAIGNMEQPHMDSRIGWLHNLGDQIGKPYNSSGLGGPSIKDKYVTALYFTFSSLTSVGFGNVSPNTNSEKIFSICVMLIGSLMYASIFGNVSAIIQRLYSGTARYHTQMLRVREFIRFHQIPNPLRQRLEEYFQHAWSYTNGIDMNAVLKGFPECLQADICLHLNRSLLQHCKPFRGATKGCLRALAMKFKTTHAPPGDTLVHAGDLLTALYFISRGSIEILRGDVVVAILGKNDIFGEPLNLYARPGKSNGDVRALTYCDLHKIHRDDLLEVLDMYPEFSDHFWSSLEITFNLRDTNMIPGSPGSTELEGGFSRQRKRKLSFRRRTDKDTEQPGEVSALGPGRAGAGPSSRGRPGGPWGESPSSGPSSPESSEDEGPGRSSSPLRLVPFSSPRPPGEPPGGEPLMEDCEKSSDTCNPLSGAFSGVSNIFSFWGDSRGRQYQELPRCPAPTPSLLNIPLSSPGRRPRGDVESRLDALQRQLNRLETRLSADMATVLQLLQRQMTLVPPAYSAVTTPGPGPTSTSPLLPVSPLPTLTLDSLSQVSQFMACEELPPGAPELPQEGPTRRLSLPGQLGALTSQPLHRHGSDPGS
For `COc1ccc(CCNC(=O)c2coc3ccccc3c2=O)cc1OC`, the “hERG current change (%, negative = inhibition) at 10uM” value turned out to be -4.09%. The result for `COc1cc(C(=O)NCCNc2nc3ccc(C)cc3cc2C#N)cc(OC)c1OC` reads -4.74%; that for `Cc1nc2nc[nH]n2c(=O)c1NS(C)(=O)=O`, 4.48%; that for `O=C(CCNC(=O)c1ccc([N+](=O)[O-])cc1)NCCc1ccccc1`, -27.8%. As for `CCN(CC)CCNC(=O)c1cc2c(-c3cccc(OC)c3)nn(C)c2s1`, the figure is -31.8%. As for `CCOc1ccc(CCNC(=O)COC(=O)/C=C/c2ccc(OC(F)F)c(OC)c2)cc1OCC`, the figure is -15.2%; as for `CCN(CC(=O)Nc1ccc(NC(C)=O)cc1)C(=O)C1CCCC1`, -13.9%. `CC(C)Cc1nc2oc3c(=O)[nH]cnc3c2c2c1CCC2`: the “hERG current change (%, negative = inhibition) at 10uM” value came to -7.29%. The result for `CCOC(=O)C1(Cc2cccc(OC)c2)CCN(Cc2cccc(OCC)c2O)CC1` reads -56.8%.

For the compound `Cc1ccc(-c2noc(CSc3nnc(-c4ccncc4)n3-c3ccc(C)cc3)n2)cc1`, the “hERG current change (%, negative = inhibition) at 10uM” value was -42.9%. As for `O=C(C[n+]1cccc2ccccc21)c1ccc(Br)cc1.[Br-]`, the figure is -45.1%. The result for `C#CCNC(=O)C1=C[C@H](c2cn(C(C)=O)c3ccccc23)[C@@H](CCCO)[C@H](OCC)O1` reads -36.9%.

Turning to `CSc1nc2sccc2c(=O)[nH]1`, the “hERG current change (%, negative = inhibition) at 10uM” value is given as 32.8%. Regarding `c1ccc(-c2cnnn2-c2ccccc2)cc1`, the “hERG current change (%, negative = inhibition) at 10uM” value is 12.7%. As for `CC(C(=O)N1CCCC1)N(C)CC(=O)Nc1cccc(F)c1` (centres unmarked), the figure is -0.435%; as for `CCCCC(=O)Nc1ccc(NC(=O)c2ccco2)cn1`, 10.1%; as for `O=C(N/N=C/c1ccc(O)cc1)c1cc(-c2ccccc2)nc2ccccc12`, 11.2%. As for `Cn1cccc1-c1nc2ccc(NC(=O)c3ccccc3)cc2[nH]1`, the figure is -39.3%; as for `CC(=O)OC(C(=O)Nc1nccs1)c1ccccc1` (centres unmarked), 2.26%; as for `O=C(c1cccc(COc2cccc3ccccc23)c1)N1CCCC1`, -4.59%.

On to `CC1CC(=O)Nc2ccc([N+](=O)[O-])cc2N1C` (centres unmarked), for which the “hERG current change (%, negative = inhibition) at 10uM” value came to 7.59%. Regarding `CCOc1ccc(C2N(c3ccc(OC)cc3)C(=O)C3CCCN32)cc1OC` (centres unmarked), the “hERG current change (%, negative = inhibition) at 10uM” value is given as -3.49%. As for `Cc1cc(Cl)ccc1OC(C)C(=O)NN1C(=O)c2ccccc2C1=O` (centres unmarked), the figure is 20.9%. With `Cc1sc2ncnc(N)c2c1C`, the “hERG current change (%, negative = inhibition) at 10uM” value was found to be 4.12%. The result for `COc1ccc(C(O)c2coc3ccc(O)c(CN(C)C)c23)cc1` (centres unmarked) reads -47.9%; that for `COc1ccc(C)cc1NC(=O)C1CCCCC1C(=O)O` (centres unmarked), 14.7%. With `C=CCc1ccc(OCCCNC2CCCC2)c(OC)c1`, the “hERG current change (%, negative = inhibition) at 10uM” value is reported as -48.1%. With `Cc1cc(=O)oc2cc(OCC(=O)OCC(=O)Nc3ccccc3C(C)C)ccc12`, the “hERG current change (%, negative = inhibition) at 10uM” value is given as 3.47%.

Take `O=S(=O)(NCC(c1cccnc1)N1CCN(c2ccc(F)cc2)CC1)c1cccs1` (centres unmarked): the “hERG current change (%, negative = inhibition) at 10uM” value is given as -71.7%.

In the case of `CCc1noc(C)c1C(=O)N1CCCC(CCC(=O)NCc2ccc(F)c(F)c2)C1` (centres unmarked), the “hERG current change (%, negative = inhibition) at 10uM” value is -0.135%. For the compound `CCCN1CCN(CC(O)COC(c2ccc(OC)cc2)c2ccc(OC)cc2)CC1.O=C(O)C(=O)O` (centres unmarked), the “hERG current change (%, negative = inhibition) at 10uM” value was -30.2%. As for `COc1ccc([N+](=O)[O-])c(OC)c1C(=O)NC(=O)Nc1nc(C)cc(C)n1`, the figure is 18%; as for `Cl.OC(COc1ccccc1)CN1CCN(CC(O)COc2ccccc2)CC1` (centres unmarked), -61.7%. On to `COc1ccc(C(C)NC(=O)c2ccc(Cl)cc2)cc1OC` (centres unmarked), for which the “hERG current change (%, negative = inhibition) at 10uM” value is 0.0898%. The result for `Cc1nn2c(NCCN3CCOCC3)c3c(nc2c1-c1ccccc1)CCCC3` reads -76.5%; that for `COc1ccccc1NC(=O)N1CCC(c2nc3ccccc3o2)CC1`, -6.16%; that for `C=CCNC(=O)c1cc(-c2cccnc2)nc2ccccc12`, -34.7%. The result for `CCOc1ccc(-n2c(SCc3ccc(C#N)cc3)nnc2-c2cccnc2)cc1` reads -71.9%; that for `CCOc1cccc2cc(-c3csc(NC(=O)CCC(=O)NCCCN4CCC(C)CC4)n3)c(=O)oc12`, -44.6%; that for `NC(=O)c1ccccc1NC(=O)CN1CCOCC1`, 7.22%. Turning to `Cl.O=S(=O)(c1cccs1)N1CCN(C/C=C/c2ccccc2)CC1`, the “hERG current change (%, negative = inhibition) at 10uM” value is recorded as -49.3%. Regarding `CCC(C)(C)n1nnnc1C(c1ccc(C)cc1)N1CCSCC1` (centres unmarked), the “hERG current change (%, negative = inhibition) at 10uM” value is listed as -55.1%. The result for `N#Cc1ccc(S(=O)(=O)NC2CCN(Cc3ccccc3)CC2)cc1` reads -31.8%; that for `CCOc1ccc(S(=O)(=O)N(C)c2ccc(OCC(=O)NCc3cccnc3)cc2)cc1`, -21.5%. As for `O=C1N(Cc2cccc(Cl)c2)C[C@@H]2C[C@@H](c3ccsc3)N3CCC[C@@]123`, the figure is -60.1%. The result for `COc1c(F)c(F)c(C(=O)Nc2ccccc2N2CCN(C(=O)C(C)C)CC2)c(F)c1F` reads 6.51%. With `CC1(c2nnc(Cc3ccccc3)o2)CC(c2ccccc2F)=NO1` (centres unmarked), the “hERG current change (%, negative = inhibition) at 10uM” value is -12.6%.

On to `Cc1cccn2c(=O)c3cc(C(=O)NCCc4ccccc4)c(=N)n(Cc4ccco4)c3nc12`, for which the “hERG current change (%, negative = inhibition) at 10uM” value was -74%. As to `COc1ccc(S(=O)(=O)N2CCOC2CNC(=O)C(=O)NCc2ccccn2)cc1C` (centres unmarked), the “hERG current change (%, negative = inhibition) at 10uM” value was 11.6%.

Consider `Cc1ccc(CNC(=O)CCc2c(C)nc3c(c(C)nn3-c3ccc(C)cc3)c2C)cc1`, for which the “hERG current change (%, negative = inhibition) at 10uM” value came to 10.1%. `Cl.NS(=O)(=O)c1ccc(CCNCc2ccccc2OCc2ccc(Cl)cc2)cc1`: the “hERG current change (%, negative = inhibition) at 10uM” value is listed as -73.1%. Regarding `O=C(CSc1cc(Cl)ccc1Cl)Nc1ccc(N2CCOCC2)cc1`, the “hERG current change (%, negative = inhibition) at 10uM” value is listed as -58.3%. As for `COc1cccc(-c2cc(=O)c3cc(NC(=O)c4ccc(N(C)C)cc4)ccc3[nH]2)c1`, the figure is 16.2%; as for `C=CCNC(=O)CN1CCC(n2nnc3cc(C(F)(F)F)ccc32)CC1`, -50.7%; as for `c1ccc(-c2nnc3sc(Cc4cccs4)nn23)cc1`, -30.8%. Consider `Cc1ccc(S(=O)(=O)NCCC(c2ccccc2)c2ccco2)cc1` (centres unmarked), for which the “hERG current change (%, negative = inhibition) at 10uM” value is given as 0.23%. The result for `CN(C)CCCN(C(=O)COc1ccccc1)c1nc2c(Cl)cccc2s1.Cl` reads -66.9%; that for `CC1CCCCN1CC(O)COc1ccc(OCC(O)CN2CCCCC2C)cc1` (centres unmarked), 16.4%; that for `O=C(Nc1ccc2nc(-c3ccccn3)c(-c3ccccn3)nc2c1)N1CCOCC1`, 5.82%. As for `Cc1ccc2nc(CCc3nc4ccc(C)cc4o3)oc2c1`, the figure is 4.09%; as for `COc1ccc(COCC(O)CN2CCC(CN3C(=O)c4cccc5cccc(c45)C3=O)CC2)cc1OC.Cl` (centres unmarked), -71.5%; as for `COc1ccc(N2C(=O)/C(=C/c3ccc(N(C)C)o3)C(=O)NC2=S)cc1`, 3.28%. For `Fc1ccc(CSc2ccc3nnc(-c4cccs4)n3n2)cc1`, the “hERG current change (%, negative = inhibition) at 10uM” value was 17.1%. For `Cc1cc(Br)ccc1OCCN1CCCC1.O=C(O)C(=O)O`, the “hERG current change (%, negative = inhibition) at 10uM” value is on record as -36.8%. With `Cc1ccc2[nH]c(=O)c(CN(Cc3ccc4c(c3)OCO4)Cc3nnnn3C3CCCC3)cc2c1`, the “hERG current change (%, negative = inhibition) at 10uM” value is 4.66%.

Take `CN1CCN(c2ccc([N+](=O)[O-])cc2NC(=O)c2ccccc2Cl)CC1`: the “hERG current change (%, negative = inhibition) at 10uM” value is reported as -71.1%. For `Cc1cc(C(F)F)n2ncc(C(=O)N3CCC(C(N)=O)CC3)c2n1`, the “hERG current change (%, negative = inhibition) at 10uM” value came to 16.1%. As for `COC(=O)c1cc(NC(=O)c2c(C)noc2C)ccc1N1CCOCC1`, the figure is 17.6%. In the case of `O=C(NC(=S)Nc1ccc(CN2CCOCC2)cc1)c1ccc([N+](=O)[O-])cc1`, the “hERG current change (%, negative = inhibition) at 10uM” value is -13%. As to `Cc1ccc(-c2cc(-c3ccccc3)no2)c(O)c1`, the “hERG current change (%, negative = inhibition) at 10uM” value came to 17.4%.

With `COC(=O)CCC(=O)OC1(C)C(=O)C2=CN(CCCOC(C)C)C(c3ccc(OC)cc3)=CC2=C(Br)C1=O` (centres unmarked), the “hERG current change (%, negative = inhibition) at 10uM” value is -22.7%. The result for `Cn1cnnc1Sc1ccc(C(=O)NCCC(c2ccccc2)c2ccccc2)cc1[N+](=O)[O-]` reads -74.3%. The result for `COc1cc(CN2CCN(Cc3ccc(C)cc3)C(CCO)C2)cc(OC)c1O` (centres unmarked) reads -51.6%. As for `CN(C)S(=O)(=O)N1CCN(CC(=O)Nc2ccc(Br)cc2)CC1`, the figure is -49.4%; as for `Cc1cccc(OCC(O)Cn2c(NCc3cccnc3)nc3c2c(=O)[nH]c(=O)n3C)c1` (centres unmarked), -9.46%.

For `O=C1c2ccc3c4c(ccc(c24)C(=O)N1c1ccc(O)cc1)C(=O)N(c1ccc(O)cc1)C3=O`, the “hERG current change (%, negative = inhibition) at 10uM” value was 23.3%. Take `CCOc1ccccc1CN1CCN(C2CCOCC2)CC1CCO` (centres unmarked): the “hERG current change (%, negative = inhibition) at 10uM” value is 9.47%. As for `CN(C(=O)c1cccc(NC(=O)c2ccco2)c1)c1ccccc1`, the figure is 13.3%; as for `O=C(Nc1ccc2c(c1)OCO2)c1cccc(S(=O)(=O)N2CCCC2)c1`, -15.9%. For the compound `COCCCNC(=O)c1cc2cc3cc(OC)ccc3nc2o1`, the “hERG current change (%, negative = inhibition) at 10uM” value is reported as -12.9%. Consider `N#Cc1c(NC(=O)c2cc([N+](=O)[O-])ccc2N2CCOCC2)sc2c1CCCC2`, for which the “hERG current change (%, negative = inhibition) at 10uM” value was 4.02%. Regarding `COc1cccc(OC(=O)N2CCOCC2)c1`, the “hERG current change (%, negative = inhibition) at 10uM” value was 8.3%.

In the case of `COc1cc2c(cc1NC(=O)COC(=O)CNS(=O)(=O)c1ccc(C)cc1)oc1ccccc12`, the “hERG current change (%, negative = inhibition) at 10uM” value is reported as 1.63%.
